NALP1 inh: NALP1 inflammasome inhibitors in reconstituted yeast, colorimetric, S. cerevisiae, triplicate retest; S. cerevisiae NALP1/ASC/caspase-1 growth, X-gal OD620, 72 h; inhibition, % at 10 µM; actives 0.61% (n = 280,000); AID 2071, 2009; in the data active = inhibition mostly above about 24%, no sharp cut-off; inactive = mostly below about 32%
HDAC3 inhib: HDAC3 deacetylase inhibitors, primary screen, biochemical, fluorescence, cell-free homogeneous | inhibition, % at 8.3 µM | actives 0.15% (n = 320,000) | Histone deacetylase 3 (Homo sapiens), O15379 | recombinant HDAC3, fluorogenic peptide/trypsin coupled | AID 2718, 2010; in the data active = inhibition above about 26%, passing the limit was not always enough; inconclusive = no clear call, values can overlap the other calls
NALP3 yeast inh: NALP3 inflammasome inhibitors in reconstituted yeast, primary screen, luminescence, uHTS; Yeast reconstituted NLRP3/ASC/caspase-1, beta-gal luminescence, 24 h; actives 0.39% (n = 330,000); inhibition, % at 10 µM;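 active = inhibition of 50% or more; inactive = inhibition below 50%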;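 also: plate controls were induced DMSO wells for no effect and uninduced yeast grown without galactose for full effect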
PolyA inhibitor: polyadenylation inhibitors in yeast reporter cells, primary screen, luminescence, S. cerevisiae; S. cerevisiae SKY197-pL101 polyadenylation reporter, beta-gal luminescence; efflux-impaired pdr1/pdr3 knockout yeast; score 100 = 6 SD above DMSO; activity score, % at 12 µM; actives 0.02% (n = 300,000);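 active = lowest replicate activity score at least 50, where 100 means six control SD above control mean; inconclusive = lowest score under 50 but half or more replicates reach 50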;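 also: yeast exposed to compound for 9 h at 30 °C; higher score means more reporter readthrough which indicates perturbed polyadenylation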
JMJD2C inh: inhibitors of GASC-1 histone demethylase, primary screen, biochemical, fluorescence, DELFIA europium | inhibition, % at 2.35 µM | GST-JMJD2C(1-420) H3K9me3 demethylation | actives 0.069% (n = 330,000) | Lysine-specific demethylase 4C (Homo sapiens), Q9H3R0;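 active = more than half of a compound's replicate wells show inhibition beyond 50%, single wells judged on their own value; inconclusive = some, but no more than half, of replicates pass 50% inhibition; inactive = no replicate passes 50% inhibition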;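 also: signal counts dimethyl H3K9 product captured on neutravidin plate; 0% = median of DMSO wells and 100% = 0.3 times that DMSO median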
Target sequence (Q9H3R0 1-420 limits assumed): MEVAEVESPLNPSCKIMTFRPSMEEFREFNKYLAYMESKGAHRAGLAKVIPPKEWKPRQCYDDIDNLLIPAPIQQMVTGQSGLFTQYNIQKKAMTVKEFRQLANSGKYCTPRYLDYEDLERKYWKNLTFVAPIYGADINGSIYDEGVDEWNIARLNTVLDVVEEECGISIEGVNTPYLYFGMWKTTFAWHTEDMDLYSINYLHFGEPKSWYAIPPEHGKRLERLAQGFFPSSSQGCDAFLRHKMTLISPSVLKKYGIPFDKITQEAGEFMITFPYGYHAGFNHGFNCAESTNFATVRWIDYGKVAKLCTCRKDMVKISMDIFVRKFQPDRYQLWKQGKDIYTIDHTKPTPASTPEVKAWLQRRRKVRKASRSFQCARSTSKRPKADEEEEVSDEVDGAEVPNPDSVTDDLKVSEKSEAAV
Efflux pump mplx: inhibitors of Candida efflux pumps in yeast, primary screen, S. cerevisiae, Nile Red, multiplex. S. cerevisiae Candida pump triplex. inhibition, % at 10 µM. actives 0.44% (n = 330,000);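 active = plate passing quality check with inhibition over a set limit, or well fluorescence over plate mean plus 4 SD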;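 also: Nile Red retained in pooled yeast measured as flow cytometry median fluorescence; 0% = buffer negative control and 100% = Enniatin B positive control; higher means more Nile Red kept so more efflux inhibition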
NALP3 yeast conf: NALP3 inhibitors retested in yeast, confirmation, luminescence, single concentration; yeast expressing human NALP3; shares compounds with NALP3 yeast inh; AID 435006, 2010; inhibition, % at 10 µM; actives 81% (n = 1,300); in the data active = inhibition above about 48%
Casp1 ASC ctr: CASP1-PYCARD signaling inhibition in yeast, confirmatory test, counterassay for NLRP3 inhibitor program, one-dose; shares compounds with NALP3 yeast inh; yeast expressing Caspase-1-ASC, luminescence counter screen; inhibition, % at 10 µM; actives 66% (n = 1,000)
NALP3 retest: NALP3 inhibitors in yeast, repeat test, confirmation, luminescence, single concentration, retest; inhibition, % at 10 µM; shares compounds with NALP3 yeast inh; actives 53% (n = 1,000); AID 488794, 2010; yeast expressing human NALP3, luminescence read-out
* = called active by the depositor; ? = inconclusive; nt = no result given. Hits are enriched below; roughly 1.5% of the tested compounds scored in any of these assays. Rule as the data show it, unless noted: active = inhibition above about 50%; inactive = the rest.

SMILES	NALP1 inh	HDAC3 inhib	NALP3 yeast inh	PolyA inhibitor	JMJD2C inh	Efflux pump mplx	NALP3 yeast conf	Casp1 ASC ctr	NALP3 retest
O=C(O)c1cccc(C(=O)O)c1	12	3	7	0	-1	0	nt	nt	nt
CCC1(CC)C(=O)N(C)C(=O)NC1=NCc1ccccc1	10	-7	4	6	-4	0	nt	nt	nt
CCN(CC)c1ccc(/C=N/n2c(C)nc3ccccc3c2=O)cc1	1	-4	23	12	4	0	nt	nt	nt
CCOC(=O)C(=Cc1ccc(-n2cncn2)cc1)C(=O)OCC	-4	2	50*	-10	4	0	61*	57*	40
CCOc1ccc(NC(=O)CSc2nnnn2-c2ccc(C(N)=O)cc2)cc1	18	-6	17	-13	-11	0	nt	nt	nt
N#C/C(=C\c1ccncc1)c1nc2ccccc2[nH]1	-18	nt	20	-17	-7	nt	nt	nt	nt
O=C(c1ccccn1)c1conc1C(=O)c1ccc(Br)cc1	0	1	69*	-12	12	0	83*	84*	60*
COc1ccc(C2=NOC(Cn3nc(-c4ccccc4)cc3C(=O)NCc3ccccc3OC)C2)cc1 (centres undefined)	nt	6	21	nt	nt	0	nt	nt	nt
CCOC(=O)c1sc(=NC(=O)c2ccccc2)n(C)c1C	3	2	63*	-11	6	0	75*	nt	nt
CN1CCN(Cn2cc(/C=C/C(=O)c3ccccc3)c3ccccc32)CC1	0	9	67*	-12	7	0	74*	nt	nt
CC(C)(C)NC(=O)[C@]1(C)CCC[C@@]2(C)C3CC[C@@]4(C)C[C@]3(CCC21)CC4=O (some centres undefined)	nt	0	52*	nt	-3	0	42	44	42
COc1ccc(N(C(=O)c2ccccc2OC)C2C=CS(=O)(=O)C2)c(OC)c1 (centres undefined)	0	-3	-5	7	96	0	nt	nt	nt
COc1ccc(N=C(C)C2=C(O)c3ccccc3C2=O)cc1	32	5	50*	-3	-1	0	42	57*	36
Clc1ccc(-n2nnnc2Sc2ncnc3sccc23)cc1	nt	-7	64*	-26	10	0	74*	94*	76*
COc1cc2sc(-c3ccccc3OC)c(-c3ccc(OCCN4CCCCC4)cc3)c2cc1OC	nt	12	23	nt	-9	0	nt	nt	nt
CC1(C)CC(=O)C2=C(C1)Nc1ccccc1NC2c1ccccn1 (centres undefined)	-2	-3	1	36	0	0	nt	nt	nt
Cn1c(N2CCCC2)nc2c1c(=O)n(Cc1ccc(Cl)cc1)c(=O)n2C	20	4	74*	4	0	0	33	nt	nt
CCOC(=O)c1[nH]ncc1CN1CCCC(C(=O)c2ccc(OC)c(OC)c2)C1 (centres undefined)	-2	-1	-4	-1	1	0	nt	nt	nt
O=C(/C=C/c1ccccc1)c1ccc2c(c1)OCO2	-18	2	53*	3	11	0	40	42	34
O=C(NC1CCCN(Cc2ccc(Cl)cc2)C1)c1ccoc1 (centres undefined)	12	10	17	23	-2	0	nt	nt	nt
N/C(=N\N=C/c1ccc(Br)cc1)N/N=C\c1ccc(Br)cc1	3	?	27	-5	1	0	nt	nt	nt
CC1CCN(c2ncnc3c2cnn3-c2ccccc2)CC1	20	-1	53*	-4	4	0	60*	47	38
O=C(NCCc1ccccc1)c1c(O)c2cccc3c2n(c1=O)CC3	3	-2	-6	5	-32	0	nt	nt	nt
COc1cccc(C(=O)NCCS(=O)(=O)N2CCC(C)CC2)c1	nt	2	6	-3	2	0	nt	nt	nt
O=C(CCNc1ccccc1)c1ccc2c(c1)OCO2	-8	3	56*	16	2	0	64*	64*	46
SMILES	NALP1 inh	HDAC3 inhib	NALP3 yeast inh	PolyA inhibitor	JMJD2C inh	Efflux pump mplx	NALP3 yeast conf	Casp1 ASC ctr	NALP3 retest
c1ccc(C2Nc3ccccc3C3OCCCC23)cc1 (centres undefined)	10	8	62*	-2	19	0	54*	42	58*
CN1C(=O)c2cccc(NC(=O)Cc3ccccc3)c2C1=O	28	-9	50*	-2	-6	0	50*	60*	36
Cc1cccc(CSc2nnc(-c3ccccn3)n2N)c1	21	-1	8	0	-15	-6	nt	nt	nt
CCc1sc(C(=O)N2CCc3ccccc32)cc1C	-4	6	51*	-13	13	0	34	nt	nt
CCSc1nnc(NC(=O)c2ccccc2C)s1	6	14	57*	-23	2	0	48	nt	nt
COc1ccc(CN2CCSc3sccc3C2=O)cc1	-17	-1	61*	-1	-1	0	71*	69*	65*
CN1CCN(S(=O)(=O)c2cccs2)CC1	-7	6	0	0	9	0	nt	nt	nt
CCOC(=O)Cc1csc(SCC(=O)N2CCN(c3ccccc3)CC2)n1	nt	2	5	nt	18	0	nt	nt	nt
Cc1ccc(C(=O)c2nocc2C(=O)c2cccs2)cc1	25	-8	55*	-7	1	0	60*	73*	42
COc1cc(Br)c(CCNC(=O)Cc2ccccc2)cc1OC	21	?	8	8	4	0	nt	nt	nt
CNc1nc(N)c([N+](=O)[O-])c(Nc2cccc(F)c2)n1	8	1	75*	3	-3	0	86*	78*	56*
C=CCOc1nc2c(c(=O)n(Cc3ccc(Cl)cc3)c(=O)n2C)n1C	19	4	55*	-6	-7	0	42	41	36
